This is an account of results in PubChem BioAssay (Tox21).

The nature of assay [1]: qHTS assay to identify small molecule antagonists of the estrogen related receptor (ERR) signaling pathway from Tox21 library - cell viability counter screen (AID 1224834). Further: nearly all actives have a fitted effect of over 30% in size. In outline: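 ERR cells, 2,000/well; 6 h settle at 37 C/5% CO2; pin-tool compound transfer in DMSO; 17.5 h at 37 C; CellTiter-Fluor, 30 min; fluorescence intensity.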
Background: In qHTS, concentration-response curves come from the screen itself.

In assay [2] the target is Luciferin 4-monooxygenase (Photinus pyralis) (UniProt P08659). Briefly: qHTS assay to identify small molecule inhibitors of firefly luciferase (AID 1224835). Further: nearly all actives have a fitted effect of over 25% in size. Further: potency means the concentration at half of the fitted maximal effect. On activity change, negative = inhibition: series mostly up to about 120 µM. In a few lines: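 Biochemical qHTS: compounds run as interplate titrations against purified firefly enzyme, with D-luciferin and ATP each at its KM concentration. Light output recorded by CCD imaging.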
Assay [3] is described as follows: qHTS assay to identify small molecule agonists of the constitutive androstane receptor (CAR) signaling pathway - cell viability counter screen (AID 1224836). Further: series mostly up to about 92 µM; nearly all actives have a fitted effect of over 45% in size. In outline: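 Cells were seeded and incubated 4 hrs. Compounds were added across 15 concentrations together with PK11195 at 0.75 uM final. Plates were incubated 23 hrs at 37 C. CellTiter-Fluor was added and fluorescence measured.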

In assay [4] the target is Nuclear receptor subfamily 1 group I member 3 (Homo sapiens) (UniProt Q14994). Briefly: qHTS assay to identify small molecule antagonists of the constitutive androstane receptor (CAR) signaling pathway (AID 1224838).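 Further: HepG2 cells stably expressing hCAR with CYP2B6 luciferase reporter stimulated by CITCO; nearly all actives have a fitted effect of over 40% in size.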 In a few lines:
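Antagonist mode used CITCO at a final 50 nM to activate CAR in human hepatoma HepG2 cells carrying stable hCAR and a 2.2 kb CYP2B6 promoter-luciferase construct. Compounds were tested at 15 concentrations over 24 h, with luminescence as the end point.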

Assay [5] shares this target. Briefly: qHTS assay to identify small molecule agonists of the constitutive androstane receptor (CAR) signaling pathway (AID 1224839). Further: nearly all actives have a fitted effect of over 15% in size. Further: potency means the concentration at half of the fitted maximal effect. On activation: series mostly up to about 92 µM. In a few lines:
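Cells were plated and incubated 4 hrs, then dosed with compounds at 15 concentrations. PK11195 was added to 0.75 uM final. After 24 hrs at 37 C, luciferase luminescence was measured.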

The nature of assay [6]: qHTS assay to identify small molecule antagonists of the estrogen related receptor signaling pathway with the pleiotropic PPARgamma coactivator (PGC) from Tox21 10K library (AID 1224841; call rule not given here; further: series mostly up to about 92 µM; actives are mostly falling curves and most rising ones were filed inactive; nearly all actives have a fitted effect of over 50% in size). In outline: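 Steps: plate 2,000 PGC/ERR cells per well; incubate 6 h at 37 C with 5% CO2; transfer compounds from DMSO stocks by pin tool; incubate 18 h at 37 C; add One-Glo; measure luminescence 30 min later.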

Assay [7] is described as follows: qHTS assay to identify small molecule agonists of the estrogen related receptor signaling pathway with the pleiotropic PPARgamma coactivator (PGC) from Tox21 10K library (AID 1224842). Further: nearly all actives have a fitted effect of over 15% in size. Further: potency means the concentration at half of the fitted maximal effect. In a few lines:
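PGC/ERR reporter cell line, 2,000 cells per well, incubated 6 h at 37 C before 23 nL compound in DMSO was added. After 18 h at 37 C, One-Glo luminescence read following 30 min at room temperature.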

A short description of assay [8]: qHTS assay to identify small molecule antagonists of the estrogen related receptor signaling pathway with the pleiotropic PPARgamma coactivator (PGC) from Tox21 10K library - cell viability counter screen (AID 1224840; active means well fitted cell-killing curve with a large enough effect in the repeat runs, not every such curve was filed as active; further: nearly all actives have a fitted effect of over 40% in size). In outline: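 Multiplexed viability counter screen in the PGC/ERR cell line: cells treated with DMSO-dissolved compounds for 17.5 hours at 37 C, then viability measured as CellTiter-Fluor fluorescence.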

The nature of assay [9]: qHTS assay to identify small molecule antagonists of the constitutive androstane receptor (CAR) signaling pathway - cell viability counter screen (AID 1224837). Further: series mostly up to about 92 µM; nearly all actives have a fitted effect of over 45% in size. In a few lines:
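Viability was measured with CellTiter-Fluor in a HepG2 line carrying stably transfected hCAR and a CYP2B6-2.2kb construct. Cells were exposed for 23 hr at 37 C to 15 compound concentrations with 50 nM CITCO as agonist.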

Results filed as inconclusive are left out. Unmarked numbers belong to inactive results. Calls of active or inactive are those of the source. Unless noted, the call rests on the fitted dose curve; in most records, active means well fitted curve in the direction sought with a large enough effect in the repeat runs; inconclusive means weak or mixed curves; inactive means no such curve, though single readings can be large; an effect the other way counts as inactive or inconclusive.
On the % scale 0 is the no-effect control and ±100 the full control effect.

Sequence of Luciferin 4-monooxygenase (Photinus pyralis) (P08659 whole entry, looked up): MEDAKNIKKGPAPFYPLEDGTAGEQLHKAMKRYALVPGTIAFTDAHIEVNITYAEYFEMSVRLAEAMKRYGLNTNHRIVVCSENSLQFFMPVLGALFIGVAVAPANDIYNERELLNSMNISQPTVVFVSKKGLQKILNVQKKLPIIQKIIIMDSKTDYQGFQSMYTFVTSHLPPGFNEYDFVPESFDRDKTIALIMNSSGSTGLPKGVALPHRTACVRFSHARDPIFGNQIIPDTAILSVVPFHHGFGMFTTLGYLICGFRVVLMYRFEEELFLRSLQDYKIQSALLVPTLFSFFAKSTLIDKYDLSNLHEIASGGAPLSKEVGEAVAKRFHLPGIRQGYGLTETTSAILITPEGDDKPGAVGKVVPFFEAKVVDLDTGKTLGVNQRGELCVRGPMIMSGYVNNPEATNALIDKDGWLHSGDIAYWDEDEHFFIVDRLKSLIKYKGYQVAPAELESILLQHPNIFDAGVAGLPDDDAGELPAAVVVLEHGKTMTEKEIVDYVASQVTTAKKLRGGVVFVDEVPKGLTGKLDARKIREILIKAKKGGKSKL
Sequence of Nuclear receptor subfamily 1 group I member 3 (Homo sapiens) (Q14994 whole entry, looked up): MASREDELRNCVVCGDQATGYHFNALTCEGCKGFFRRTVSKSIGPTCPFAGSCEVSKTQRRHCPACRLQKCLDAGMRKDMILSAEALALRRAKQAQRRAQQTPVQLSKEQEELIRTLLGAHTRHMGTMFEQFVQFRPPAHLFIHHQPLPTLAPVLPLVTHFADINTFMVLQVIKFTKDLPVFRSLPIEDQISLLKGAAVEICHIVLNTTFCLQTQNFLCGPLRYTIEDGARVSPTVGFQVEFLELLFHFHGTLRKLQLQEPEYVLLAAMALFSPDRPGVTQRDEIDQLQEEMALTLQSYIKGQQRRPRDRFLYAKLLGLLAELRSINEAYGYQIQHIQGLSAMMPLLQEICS

Consider `CC(CC(C#N)(c1ccccc1)C(C)C)N(C)C` (stereo not given), for which the Potency result in assay [1], in assay [2], in assay [3], in assay [4], in [5] and in [6] was “inactive” throughout. Further, the Potency entry in [7] was “inactive”.
Regarding `Nc1ccc(-c2ccc(F)cc2)cc1`, the Potency entry in assay [1], in assay [3], in assay [4], in assay [8] and in assay [6] was “inactive” in each case. Moreover, the Potency in [2] was 31.7 µM (active); in assay [5], 27.3 µM (active); in [7] it was 5.45 µM (active).
As to `O=C(Nc1ccc2c(c1)Cc1ccccc1-2)C(F)(F)F`, the Potency result in [1], in assay [9], in assay [4] and in assay [8] was “inactive” throughout. Also, the results for the Potency in [2] and in assay [5] were 6.33 µM (active) and 27.3 µM (active), respectively.
As to `CC(C)(C)NCC(O)COc1ccc(NC(=O)NC2CCCCC2)cc1` (stereo not given), the Potency result in assay [1], in assay [2], in [9], in [4] and in [8] was “inactive” each time.
For `O=C(OCCOCCOCCOC(=O)c1ccccc1)c1ccccc1`, the Potency entry in assay [1], in assay [2], in [9], in assay [4], in assay [5] and in [8] was “inactive” in each case.
As to `CC(=O)S[C@H](C(=O)N[C@H]1Cc2ccccc2[C@H]2CCC[C@@H](C(=O)O)N2C1=O)C(C)C`, the Potency entry in [1], in [2], in assay [9], in [4], in [5] and in [8] was “inactive” each time. Moreover, the Potency result in [6] and in assay [7] was “inactive” throughout.
In the case of `CC(C)Oc1ccccc1O`, the Potency entry in [1], in [2], in assay [3], in [4], in assay [5] and in assay [8] was “inactive” in each case. The Potency result in assay [6] and in assay [7] was “inactive” throughout.
On to `COc1ccc(/C(C)=C/C(=O)O)c(OC)c1`, for which the Potency entry in assay [1], in [2], in assay [3], in assay [8], in assay [6] and in [7] was “inactive” each time.
Take `c1ccc(-c2ccc(-c3ccccc3)cc2)cc1`: the results for the viability change, negative = cytotoxic in assay [1] and in assay [8] were 0.464% [at 19 µM] and 3.19% [at 19 µM], respectively. Besides, the Potency in assay [2] is 0.82 µM (active); in assay [5], 3.53 µM (active). For the same compound, the activity change, negative = cytotoxicity in [9] was -2.21% [at 19 µM]. The activity, negative = inhibition in assay [4] was 139% [at 19 µM].
For the compound `CC(C)(C(=O)O)c1ccc(C(O)CCCN2CCC(C(O)(c3ccccc3)c3ccccc3)CC2)cc1` (stereo not given), the Potency result in assay [1], in [2], in [9], in assay [4], in assay [5] and in assay [8] was “inactive” each time.
`CC(C)NC(=O)c1ccccc1N`: the Potency result in assay [1], in [2], in assay [9], in assay [4], in assay [5] and in [8] was “inactive” throughout.
On to `CCCc1nc(C)c2c(=O)[nH]c(-c3cc(S(=O)(=O)N4CCN(CC)CC4)ccc3OCC)nn12`, for which the Potency result in assay [1], in assay [2], in assay [9], in assay [4], in [5] and in assay [8] was “inactive” each time.
Regarding `C/C=C1\[C@H]2C=C(C)C[C@]1(N)c1ccc(=O)[nH]c1C2`, the Potency result in [1], in [2], in assay [9], in [4] and in [5] was “inactive” in each case.
On to `C[C@H](CN1CCCC1)C(=O)c1ccc(C(F)(F)F)cc1`, for which the Potency result in assay [1], in assay [2], in assay [3], in [5] and in [8] was “inactive” throughout.
On to `Cc1ccc(Cl)c(OCC(O)CNC(C)(C)C)c1` (stereo not given), for which the Potency entry in assay [1], in assay [2], in assay [3] and in assay [8] was “inactive” each time.
For the compound `C/C(=C\C(C)CC(C)CC(C)C)C1CC(=O)OC1=O` (stereo not given), the Potency entry in assay [1] and in assay [9] was “inactive” in each case. Besides, the Potency in [2] was 89.4 µM (active).
`CCCCCCCCCCCCSC#N`: the Potency entry in [1], in assay [2], in [3], in assay [8], in [6] and in [7] was “inactive” each time.
As for `O=C(OC1C[C@H]2CC[C@@H](C1)[N+]21CCCC1)C(O)(c1ccccc1)c1ccccc1` (stereo not given in full), the Potency result in [1], in assay [2], in [9], in [4], in [5] and in assay [8] was “inactive” throughout.
With `C[Si](C)(C)O[Si](C)(C)O[Si](C)(C)C`, the Potency entry in assay [1], in assay [2], in assay [9], in [4], in assay [5] and in [8] was “inactive” throughout.
With `CC(C)CCCCCOC(=O)CS`, the Potency result in [1], in assay [2], in assay [9], in assay [4], in assay [5] and in assay [8] was “inactive” each time.
Turning to `Cc1cc(N)n(-c2ccccc2)n1`, the Potency entry in assay [1], in [2], in [3], in assay [4], in assay [8] and in assay [6] was “inactive” in each case. In addition, in assay [7], the Potency entry is “inactive”.
`O=S(=O)(O)c1cc(Cl)c(Cl)cc1Cl`: the Potency result in assay [1], in assay [2], in assay [9], in assay [4], in assay [5] and in [8] was “inactive” throughout.
As for `C1CCN(CN2CCCCC2)CC1`, the Potency result in assay [1], in [2], in assay [9], in [4], in assay [5] and in assay [8] was “inactive” throughout.
Take `S=c1[nH][nH]c(=S)s1`: the Potency entry in [1], in assay [9], in assay [4], in assay [5] and in assay [8] was “inactive” each time. Also, in [2], the Potency was 11.2 µM (active).
With `CCCCCO`, the Potency result in assay [1], in [2], in assay [9], in [4], in [5] and in assay [8] was “inactive” throughout. The Potency result in assay [6] and in assay [7] was “inactive” each time.
For the compound `COC=O`, the viability change, negative = cytotoxic was 0.652% [at 8.39 µM] in [1], -8.98% [at 8.39 µM] in [3] and 0.435% [at 8.39 µM] in assay [8]. For the same compound, the activity change, negative = inhibition in assay [2] was -0.731% [at 10.5 µM]. Besides, the figures for the activity, negative = inhibition in assay [4] and in assay [6] were 0.829% [at 8.39 µM] and 9.85% [at 8.39 µM], respectively. For the same compound, the activation is -2.43% [at 8.39 µM] in assay [5] and 3.43% [at 8.39 µM] in assay [7].
